# Results filed as inconclusive are left out. Where a call stands in place of a potency, no number is given. The source made the active and inactive calls. Calls follow the shape of the dose curve; as a rule, active = well fitted cell-killing curve with a large enough effect in the repeat runs; inconclusive = weak or mixed curves; inactive = flat fitted curve, though single readings scatter.
# Experiment: qHTS RealTime-Glo MT Cell Viability Assay in HepG2 cells - 24 hour (AID 1224867); also: nearly all actives have a fitted effect of over 50% in size
# Settings: RealTime-Glo luminescence; series mostly up to 76.8 µM
# Source text: U.S. Tox21 Program National Center for Advancing Translational Sciences [NCATS] NIH Chemical Genomics Center [NCGC] U.S. Environmental Protection Agency [EPA] National Institutes of Environmental Health Sciences [NIEHS] National Toxicology Program [NTP] U.S. Food and Drug Administration [FDA] Tox21 Assay Overview: Measure of cell viability is critical in the cell-base assay. Analysis of cell viability is necessary for the characterization of cell responses to cytotoxic drugs and environmental stress. A RealTime-Glo MT Cell Viability Assay to monitor cell viability in real time of continues cell culture during 40 hours of compound treatment was used to screen Tox21 10K library compounds in HepG2 cells. The RealTime-Glo MT Cell Viability Assay is a nonlytic, homogeneous, bioluminescent method to measure cell viability in real time using a simple, plate-based method. The assay involves adding NanoLuc luciferase and a cell-permeant prosubstrate to cells in culture. Viable cells reduce the proprietary prosubstrate to generate a substrate for NanoLuc luciferase. This substrate diffuses from cells into the surrounding culture medium, where it is rapidly used by the NanoLuc Enzyme to produce a luminescent signal. The signal correlates with the number of viable cells, making the assay well suited for cytotoxicity studies.
# Tox21 Assay Protocol Summary: The mixture of HepG2 cell suspension and reagents were dispensed at 600cells/6 ul/well in 1536-well tissue culture treated black solid bottom plates using a Multidrop dispenser. After the assay plates were incubated at a 37 C/5% CO2 incubator for 5 hours, 23 nL of compounds dissolved in DMSO, positive and negative controls was transferred to the assay plate by a pintool work station. The plates were incubated at 37 C for 40 hours. The luminescence intensity were measured at 0h, 8h, 16h, 24h, 32h and 40h time points using ViewLux plate reader during compound treatment.
row,SMILES,Potency
1,C=CCN1CC[C@]23CCCC[C@H]2[C@H]1Cc1ccc(O)cc13,inactive
2,NNC(N)=O,inactive
3,CN(C)C(=O)Oc1cc(OC(=O)N(C)C)cc(C(O)CNC(C)(C)C)c1 (stereo not given),inactive
4,CS(=O)(=O)c1ccc(C(=O)C2C(=O)CCCC2=O)c(Cl)c1COCC(F)(F)F,inactive
5,Cn1c(N)nc2c3cccnc3ccc21,inactive
6,Cl/C=C/CCl,inactive
7,Oc1ccc(Cc2ccc(O)cc2)cc1,inactive
8,CCNc1nc(Cl)nc(NC(C)(C)C)n1,inactive
9,CCSC(=O)Cl,inactive
10,CCc1ccc(C2CCNCC2)cc1,inactive
11,CC(C)(C)C(=O)Cl,inactive
12,CC(C)(C)C(=O)C(Cl)Cl,inactive
13,COC(=O)c1ccccc1CS(=O)(=O)NC(=O)Nc1nc(OC)cc(OC)n1,inactive
14,CC(Cc1ccccc1)NCCCCl (stereo not given),inactive
15,CCCCCCCC(=O)Cl,inactive
16,CCOP(=S)(OCC)Oc1ccc(Cl)cc1Cl,inactive
17,C=C1CC[C@@]2(O)[C@H]3Cc4ccc(O)c5c4[C@@]2(CCN3CC2CC2)[C@H]1O5,inactive
18,CCN[C@@H](C)Cc1ccccc1,inactive
19,C=C(C)[C@H]1CN[C@H](C(=O)O)[C@H]1CC(=O)O,inactive
20,[O-][Br+2]([O-])O,inactive

row,SMILES,Potency
1,CCOc1cc(OP(=S)(OC)OC)nc(CC)n1,inactive
2,CNC(=O)Oc1ccccc1C(C)C,inactive
3,CCCCOC(C)=O,inactive
4,BrCC1CO1 (stereo not given),inactive
5,O=C(O)C(F)(F)C(F)(F)C(F)(F)C(F)(F)C(F)(F)C(F)(F)F,inactive
6,O=C(Cl)C(Cl)Cl,inactive
7,CCCN1CCC[C@@H]2Cc3[nH]ncc3C[C@H]21,inactive
8,CCCOc1nn(C(=O)NS(=O)(=O)c2ccccc2C(=O)OC)c(=O)n1C,inactive
9,CCNc1nc(NCC)nc(SC)n1,inactive
10,CCCOC(=O)Cc1ccc(OCC(=O)N(CC)CC)c(OC)c1,inactive
11,C=CCc1cc(OC)c2c(c1)OCO2,inactive
12,CCOC(=O)c1ncn2c1CN(C)C(=O)c1c(I)cccc1-2,inactive
13,CCOC(=O)NC(C)(C)Cc1ccc(Cl)cc1,inactive
14,CCN[C@@H](C)Cc1cccc(C(F)(F)F)c1,inactive
15,CC1NCCOC1c1ccccc1 (stereo not given),inactive
16,CCOC(=O)N(C)N=O,inactive
17,CC(C)C(C)(N)C#N (stereo not given),inactive
18,O=S1(=O)OCCO1,inactive
19,CCC1(c2cccc(O)c2)CCCCN(C)C1 (stereo not given),inactive
20,O=P(O)(O)CN(CP(=O)(O)O)CP(=O)(O)O,inactive

# — PubChem BioAssay (Tox21)
